Assay results reported in ChEMBL document CHEMBL4513216, “Probing the Open Global Health Chemical Diversity Library for Multistage-Active Starting Points for Next-Generation Antimalarials” (ACS Infect Dis, 2020).
The whole screen tested about 68,000 compounds, of which about 2,700 (4%) showed an effect of 50% or more. The sample as a whole holds a higher share of strong results than the screen did.

What follows are compounds tested on Plasmodium berghei (assay: Screen against P. berghei liver stage (PbLuc), transformed with Luciferase, at 2uM). Conditions: tested at 2 uM.
Format: functional, HepG2

SMILES	INHIBITION [%]
Cc1nc(CN2CCC3(CC2)CCN(C(=O)c2cscn2)C3)cs1	36.75
CCC(C)CNCC1(S(C)(=O)=O)CCOCC1 (stereo unspecified)	10.03
O=C(c1cnccn1)N1C[C@@H](OCc2cccnc2)[C@H]2OCCC[C@H]21	-39.95
CC(C)NS(=O)(=O)c1cc(C(=O)O)cc(-c2ccccc2CO)c1	76.6
CN(Cc1ccc2nonc2c1)C(=O)CCc1cc2n(n1)CCCNC2	-3.87
COc1ccccc1C1(CNc2cc(C(=O)N(C)C)ccn2)CC1	33.78
CCC(CC)C(CNC(=O)Nc1cnn(CCOC)c1)N(C)C (stereo unspecified)	66.11
O=C(CC1CC1)N1CCc2ncc(Cn3cncn3)n2CC1	31.73
COCCC(=O)N1CC[C@@H](N(C)C)[C@@H]1Cc1ccccc1	2.71
CCNC(=O)NCCCn1nc2ccccn2c1=O	-53.4
O=C1CC(c2ccncc2)c2c(sc3c2CCCC3)N1 (stereo unspecified)	-5.89
Cn1cc(-c2nc(CN3CCN(CCO)CC3)cs2)cn1	53.03
Cc1cc(CN2CCC(C3Nc4ccccc4S(=O)(=O)N3)CC2)oc1C (stereo unspecified)	22.81
O=C1CCC2(CCC(NCc3ccsc3)CC2)N1Cc1ccccc1 (stereo unspecified)	31.5
CNc1cccc(C2CCCN(C(=O)c3cnccn3)C2)n1 (stereo unspecified)	36.98
Cc1oc(C(=O)O)cc1S(=O)(=O)Nc1cc(Cl)ccc1F	16.64
O=C1CCC2(CCN(Cc3cscn3)CC2)CN1CCCO	-8.8
COCCN(CC(F)F)c1cc(C(F)(F)F)nc2ncnn12	25.81
O=C(NCC1CCCN1Cc1ccccc1)NCC1(O)CCC1 (stereo unspecified)	-19.78
Cc1ccc(C)c(OC2CCN(C(=O)c3ccc(C)[nH]c3=O)CC2)c1	54.85
Cc1cccc(CS(=O)(=O)c2nnc(N3CCOCC3)s2)c1	22.34
Cc1cc(CN2CCN(C(=O)CCCc3nc(C(C)C)no3)CC2)on1	26.06

SMILES	INHIBITION [%]
CCc1ncc2c(n1)CN(CC(=O)Nc1cccnc1)CC2	-28.98
O=C(CCCc1ncc(-c2ccccc2)o1)N1CCN(CCO)CC1	56.67
Cn1nc(CNC(=O)NCc2ccc(Cl)cc2)c2c1CCOC2	-18.29
Cc1ccc(NC(=O)CNC(C)CN2CCOCC2)c(F)c1 (stereo unspecified)	21.24
Cc1cnc(NCc2ccncc2)nc1-c1cnn(C)c1	72.34
CN(C)c1nc2c(c(=O)[nH]1)CCN(C(=O)c1c[nH]c(=O)c(Cl)c1)C2	33.9
CN(C)c1nc2c(c(N3CCC4(CCCNC4=O)C3)n1)CCCC2 (stereo unspecified)	42.17
Cc1cc(C(=O)NCC(C)C)c2c(C3CCCN3)noc2n1 (stereo unspecified)	-14.61
CC(C)NC(=O)c1ccc(NC(=O)NC(C)c2ccccn2)cc1 (stereo unspecified)	2.26
O=C(CC1CCN(c2cccnn2)CC1)Nc1cccnc1	50.17
CNC(=O)c1ccc(OC)c(NCc2ncc(-c3cccs3)o2)c1	2.67
COc1ccc(C2(C(=O)N3CC(c4cccnc4)C3)CC2(C)C)cc1 (stereo unspecified)	60.13
Cc1nc(-c2ccco2)ccc1C(=O)NCCCN1CCOCC1	-48.23
O=C(Cn1cc(C(=O)O)ccc1=O)Nc1cc(F)ccc1F	63.46
C=C(C)CNC(=O)C1CCC(=O)N(C2CCCC2)C1 (stereo unspecified)	2.52
O=C(COC1CCCC1)Nc1ncn(CC(=O)N2CCCCCC2)n1	22.29
O=C(C(CNCc1cccnc1)c1ccccc1)N1CCOCC1 (stereo unspecified)	17.33
Cc1nnc(N2CCOC(Cn3cccn3)C2)c(C#N)c1C (stereo unspecified)	8.7
CCc1ccc(CN2CCCn3c(nc(Cn4ccnc4)cc3=O)C2)o1	54.56
NC(=O)CN1C(=O)CO[C@H]2CN(Cc3ccc(F)c(F)c3)C[C@H]21	27.65
O=C(c1cnccn1)N1CCCC(Cc2cccc3ncccc23)C1 (stereo unspecified)	-3.58
Cc1cnc(N2C[C@H]3CN(Cc4csc(C)n4)C(=O)[C@H]3C2)nc1	22.18

SMILES	INHIBITION [%]
O=C(CCN1C[C@@H]2CC[C@H]1CN(c1ncccn1)C2)NCc1ccco1	22.27
O=C(COc1ccc(F)cc1F)N1CCOCC(O)(CN2CCCC2)C1 (stereo unspecified)	9.43
CN(C)S(=O)(=O)N1CCC(Oc2ccc(C#N)cn2)CC1	31.38
CS(=O)(=O)NCC(=O)N[C@H]1CN(CC2CC2)C[C@@H]1c1ccccc1	48.93
O=C(C1CCCc2[nH]ncc21)N1CCCC2(C1)OCCO2 (stereo unspecified)	64.92
Cc1ccc([C@@H]2CN(C(=O)c3csc(C)n3)C[C@H]2NC(=O)C2CC2)cc1	-67.56
CCN(Cc1noc(CC(C)C)n1)Cc1ccccc1Cl	-33.2
COc1ccc(NC(=O)N2CCCC2c2ccco2)cc1OC (stereo unspecified)	-28.88
Cc1ccc(CN2CCOCC2)cc1NCc1ccsc1	52.85
O=C(C1CCCC1)N1CCC(c2ccnc(Nc3cnccn3)n2)C1 (stereo unspecified)	37.81
CCOC(=O)c1cnn(C2CCN(C(=O)CC(C)(C)C)CC2)c1N	-40.25
c1cc(CN2CCc3ncc(CN4CCCCC4)n3CC2)cs1	33.47
O=C(CCc1nc(Cl)n[nH]1)N1CCC2(CCCN(CC3CCC3)C2=O)C1 (stereo unspecified)	57.34
CCO[C@H]1CCN(S(=O)(=O)c2cn(C)cn2)[C@H]1Cc1ccccc1	-40.45
CN1CCN(C(=O)Cc2ccc(S(=O)(=O)C(F)F)cc2)CC1	63.39
CN1CCC(c2cccc(-c3cccc(C(=O)O)c3)n2)CC1	-14.73
CN(CC1CCCCO1)S(=O)(=O)c1cccc(C(=O)N2CCOCC2)c1 (stereo unspecified)	-40.47
CCOCCC(=O)Nc1ccnn1-c1ccc(Cl)cc1	-24.07
Cc1ncc2c(n1)CN(Cc1nc(Cc3ccccc3)no1)CC2	-54.44
COc1cccc(C2CCN(c3ccc4cc[nH]c4n3)C2)c1OC (stereo unspecified)	87.17
Cn1cc(C(=O)N2CCOc3ccccc32)ccc1=O	-31.6
CCc1ncc2c(n1)CN(Cc1nnc(C(C)C)o1)CC2	46.76

SMILES	INHIBITION [%]
CCC1CN(C)c2ccccc2CN1C(=O)c1c[nH]c(=O)cc1C (stereo unspecified)	42.8
CCCOc1ccccc1CN[C@@H]1CCC[C@H]1Cc1cc(C)no1	3.28
Cc1noc(C)c1CCC(=O)Nc1ccn(C)n1	-7.68
CN1CC2(CCN(CC3CC3)CC2)COc2ccccc2S1(=O)=O	-22.64
Cc1ccc(N2C[C@H]3OCC[C@H]3[C@H](C(=O)NCc3ccco3)C2)nn1	65.78
Cc1ccc(-c2nnc(CNCCn3cccn3)o2)cc1	-9.22
Cc1ncc(CNC(=O)CCc2c(C)noc2C)c(C2CCCN2C)n1 (stereo unspecified)	58.18
O=C(Cn1ccc(=O)[nH]c1=O)NCc1cccnc1OCC(F)(F)F	51.76
CC(C)S(=O)(=O)NC(=O)c1cc(-c2cccc(Cl)c2)no1	38.67
CN1CC(=O)N(c2ccccc2)CC12CCN(CC1CC1)C2 (stereo unspecified)	-8.23
COc1ccc(C(=O)NC2CC2)c(OC2CCN(C(C)CO)CC2)c1 (stereo unspecified)	-8.53
CCc1noc(C(C)N2CCC(C(=O)Nc3cnn(CC)c3)CC2)n1 (stereo unspecified)	-56.72
Cn1nc(Cn2cccn2)c2c1CN(Cc1ccoc1)C2	15.34
CCn1cnnc1CCNC(=O)c1ccc(Br)cc1F	-13.8
CC(NCC1CCN(CCO)CC1)c1ccc(OC(F)(F)F)cc1 (stereo unspecified)	47.68
O=C(CCn1ccccc1=O)N1CCCC(COc2ccc(F)cc2)C1 (stereo unspecified)	8.25
Cc1ccccc1C(=O)Nc1ccc(OC2CCN(C)CC2)cc1	37.87
OCC1(O)CCN(Cc2ccc(C3CCCCO3)o2)CC1 (stereo unspecified)	61.27
O=C(NCc1cccnc1)[C@@H]1CC[C@@H]2[C@@H](CCN2c2ncccn2)O1	25.5
OC(COCc1ccccc1)CSc1nnc2ccccn12 (stereo unspecified)	2.9
Cc1cc(CCC2CN(Cc3ccccc3C(=O)O)CCO2)ncn1 (stereo unspecified)	0.3
CCC(O)CNC(=O)c1cc(COc2ccc(OC)cc2Cl)[nH]n1 (stereo unspecified)	52.98

SMILES	INHIBITION [%]
Cc1ccn2ncc(C(=O)N3CCCC(c4noc(C)n4)C3)c2n1 (stereo unspecified)	50.52
CC(C)n1cnc(C2CN(C)c3ccc(C(=O)NC4CCCC4)cc32)n1 (stereo unspecified)	9.36
Cc1nc(CN2CCC(C(=O)O)(n3ccc(C(C)C)n3)CC2)co1	53.55
Cc1nc(N2CCCC2)nc2c1CCN(Cc1nccn1C)CC2	9.98
COCC(=O)NC(Cc1cc(N(C)C)nc(C2CC2)n1)c1ccccc1 (stereo unspecified)	7.93
OCCNc1cc(-c2ccccc2)ncn1	-7.01
O=C(c1cn(-c2ccccc2)nn1)N1CCCC(n2cccn2)C1 (stereo unspecified)	-3.05
Cc1ccc(OCC(=O)N2CCOCC(O)(CN3CCCC3)C2)cc1C (stereo unspecified)	5.47
Cc1noc(C)c1C(=O)N1CCCC1(C)C(=O)NC1CCCC1 (stereo unspecified)	11.32
CC(Cn1cccn1)NC(=O)NCc1cccnc1OC1CCCC1 (stereo unspecified)	39.32
Cc1cc(C)n(C2CN(CC(O)c3ccc(F)cc3)C2)n1 (stereo unspecified)	-26.11
Fc1cccc(-c2nnn3c2COC(CNc2ncccn2)C3)c1 (stereo unspecified)	39.47
Cc1nn(C)c(N(C)C)c1CNCCC(=O)NC1CCCC1	41.76
Cc1cnn(C2CN(CCOc3ccccc3C#N)C2)c1	-21.72
Cc1noc(CNC(=O)[C@@H](C)NC(=O)OC(C)(C)C)n1	-29.78
CCn1c(C)nnc1SCCNC(=O)Cn1cnc2ccccc2c1=O	38.67
COc1cc(C(=O)N(C)Cc2nccn2CC(F)(F)F)ccc1C	-5.68
CCCN(CCC)S(=O)(=O)NC(C)C(=O)N(C)C (stereo unspecified)	-9.87
